Source: PubChem BioAssay
Sampled rows, rich in hits. Any-hit rate of the full collection: about 5.4%.
RORgamma inh: ROR gamma (mouse) transcription inhibition. P51450. Drosophila S2 Gal4-RORgamma UAS-luciferase reporter, 20 h. Potency, µM (series often up to 53.6 µM), for the others: top-dose activity change, negative = inhibition, actives largely listed as inhibitors. hit rate 5.4% among 310,000; further: potency means the concentration at half of the fitted maximal effect; on the % scale 0 is the no-effect control and ±100 the full control effect; nearly all actives have a fitted effect of over 60% in size
Target sequence (P51450 whole entry, looked up, the tested form may be a part): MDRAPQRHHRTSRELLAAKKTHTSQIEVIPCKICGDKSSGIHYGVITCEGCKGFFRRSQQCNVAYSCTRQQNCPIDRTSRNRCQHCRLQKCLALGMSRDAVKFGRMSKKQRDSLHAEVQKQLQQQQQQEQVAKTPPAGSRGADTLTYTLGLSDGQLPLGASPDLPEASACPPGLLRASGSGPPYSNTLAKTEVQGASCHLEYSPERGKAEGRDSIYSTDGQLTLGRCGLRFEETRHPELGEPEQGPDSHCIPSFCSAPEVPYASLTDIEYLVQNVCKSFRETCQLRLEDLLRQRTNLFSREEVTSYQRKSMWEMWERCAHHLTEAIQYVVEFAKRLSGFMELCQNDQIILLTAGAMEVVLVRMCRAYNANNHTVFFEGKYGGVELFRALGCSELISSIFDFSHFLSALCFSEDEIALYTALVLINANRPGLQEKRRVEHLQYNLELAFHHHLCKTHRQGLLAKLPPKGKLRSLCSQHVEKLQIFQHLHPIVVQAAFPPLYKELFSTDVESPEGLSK
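Stably transfected Drosophila Schneider cells are the test system, with ROR gamma fused to Gal4 and luciferase under UAS control; luminescence is read after 20 hr of 700 uM copper sulfate induction at ambient temperature.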
VP16 counter: Gal4-VP16 reporter inhibition counter-screen. Drosophila S2 Gal4-VP16 UAS-luciferase, luminescence, 20 h. Potency, µM (top dose mostly 53.6 µM), without a hit: at the highest dose activity, negative = inhibition, usual class: inhibitors. hit rate 3.5% among 310,000. AID 2546;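 further: Gal4-VP16 expression switched on by copper sulfate through the metallothionein promoter; potency means the concentration at half of the fitted maximal effect; on the % scale 0 is the no-effect control and ±100 the full control effect; nearly all actives have a fitted effect of over 50% in size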
CtBP-E1A blk: inhibitors of CtBP/E1A interaction; AlphaScreen GST-E1A/His-CtBP binding, 1536-well; stronger effect = lower value; hit rate 0.49% among 340,000; activity change, % (test concentration not listed); AID 651724; in the data active means activity change below about -65%; inconclusive means mostly about -30% to -63%; further: on the % scale 0 is the no-effect control and ±100 the full control effect
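Protein mix (5X: 125 nM each GST-E1A, His-CtBP) was incubated with pinned compound 2 h at 37 deg C in dark, in 50 mM Tris pH 8.0 buffer with 300 mM NaCl. Glutathione donor and nickel acceptor beads followed; AlphaScreen signal read after 1 h.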
p53 reactivation: restores transcriptional activity of mutant p53 | H1299 p53-A138V BP100-luciferase reporter, luminescence, 24 h | Potency, µM (titrated, usually from 92.2 µM), for the others: at the top dose activity change, positive = activation, usual class: activators | hit rate 0.063% among 320,000 | AID 504706; further: potency means the concentration at half of the fitted maximal effect; % of control where 0% means no effect; nearly all actives have a fitted effect of over 45% in size
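H1299 (p53-null), stable ts p53-A138V + BP100-Luc; 1000 cells/well, Opti-MEM/10% FBS; cpd 4 pt, 1:5; 24 h, 37 deg C, 5% CO2; detection reagent 10 min RT; luminescence.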
Six1-Eya2 blk: blocks human Six1 binding to Eya2. AlphaScreen GST-Six1/His-Eya2 binding, biochemical; stronger effect = lower value. activity change, % (test concentration not listed). hit rate 0.56% among 360,000. AID 651725; in the data active means activity change below about -65%; inconclusive means mostly about -30% to -63%; further: on the % scale 0 is the no-effect control and ±100 the full control effect
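Homogeneous AlphaScreen proximity assay pairing GST-Six1 with His-tagged Eya2 (added as 5X mix: 250 nM and 500 nM) in 50 mM Tris pH 8.0, 300 mM NaCl, 1 mM TCEP. Glutathione donor and nickel acceptor beads; 1 h, 37 °C, dark.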
Numbers without * were called inactive; ? = inconclusive; / = not tested or not shown; [ ] = dose if it differs, or a comment. Unless noted, the call rests on the fitted dose curve; in most records, active means well fitted curve in the direction sought with a large enough effect; inconclusive means small, poorly fitted or top-dose-only effect, or another doubt; inactive means no such curve, though single readings can be large; an effect the other way counts as inactive or inconclusive.

SMILES	RORgamma inh	VP16 counter	CtBP-E1A blk	p53 reactivation	Six1-Eya2 blk
CC1COC(=O)C(NNc2ccc(Cl)c(Cl)c2)=N1 (stereo not drawn)	31.1%	-9.6%	/	7.1%	5.1
O=C(Cc1ccc(Cl)cc1)NNC(=S)NC(=O)c1cccnc1	?	-9.5%	-1.5	-3.5%	6.6
CCCOc1ccc(CN(CCC#N)C(=S)NC(=O)c2ccccc2)cc1	0.316µM*	0.562µM*	0.5	?	-4.0
COc1ccc(NC(=O)Nc2cccc(C)n2)cc1	0.1%	-2.8%	-1.4	17.8%	-9.2
COc1ccc(C(=O)NC(=S)NCCc2ccccc2)cc1	10µM*	?	4.2	16.8%	0.7
COC(=O)c1cccc(NC(=S)NCCC2=CCCCC2)c1	3.16µM*	?	-0.5	-1.3%	-1.4
COc1ccc2nc(NC(=O)c3ccc(NC(=O)C4CCCO4)cc3)sc2c1 (stereo not drawn)	-20.6%	-17.4%	2.0	2.2%	-0.5
COc1ccc(-n2c(=S)[nH]c3c(oc4ccccc43)c2=O)cc1	2.82µM*	4.47µM*	10.9	5.0%	-2.6
CN(C)C(=S)NC(=NCc1ccc([N+](=O)[O-])cc1)c1ccccc1	20µM*	-21.4%	-7.2	-4.3%	-4.3
CN(C)c1ccc(N=C/C=C2\N(C)c3ccccc3C2(C)C)cc1	-25.1%	-2.7%	?	18.0%	-65.8*
Cc1ccc(CNC(=O)CCCN2C(=S)NC(C)(C)CC2C)cc1 (stereo not drawn)	?	4.7%	1.6	-1.4%	-1.8
O=C(NCCC1CC1(Cl)Cl)Nc1ccccc1 (stereo not drawn)	?	?	4.1	0.5%	4.6
Cc1ccccc1OCc1n[nH]c(=S)n1-c1cccc(Cl)c1	3.98µM*	4.47µM*	/	/	-2.2
CCCOc1ccc2cc(-c3ccccn3)c(=O)oc2c1	7.08µM*	5.01µM*	24.0	-5.2%	37.0
O=c1cc(CSc2nc(NCc3ccccc3)c3ccccc3n2)nc2ccc(Cl)cn12	4.47µM*	21.2%	0.5	-18.1%	-0.4
O=C(COc1ccccc1[N+](=O)[O-])N/N=C/C=C/c1ccco1	?	?	-11.9	9.8%	-17.5
O=C(Cc1csc(Nc2nc(=S)[nH]c3ccccc23)n1)N1CCN(c2cccc(Cl)c2)CC1	1µM*	5.01µM*	-14.3	-0.7%	?
CC1CCc2cc(F)ccc2N1S(=O)(=O)c1ccc(F)cc1 (stereo not drawn)	10µM*	0.6%	9.6	-15.7%	7.9
Cc1ccc(/C=N/NC(=O)NC2CCCCC2)o1	-7.1%	1.5%	-0.2	-1.5%	-6.9
CCCCN1CCC[C@H]1CNC(=O)c1cc(C#N)c2ccccc2c1OC	-16.4%	-3.9%	/	/	/
CC(CNC(=O)C1CCCN(S(=O)(=O)N2CCOCC2)C1)c1ccccc1 (stereo not drawn)	10.4%	-6.4%	8.2	1.8%	14.3
CNc1ncc(Cc2ccccc2)s1	8.91µM*	-18.3%	2.4	23.3%	-5.2
NC(=O)C1(Nc2ccc(-c3ccc(Br)cc3)cc2)CCCC1	/	/	-15.3	/	-7.3
CCCOc1ccc(/C=C/C(=O)NCc2ccccc2)cc1	33.2%	4.8%	-2.7	1.1%	9.8
S=C(CN1CCCC1=S)NCCc1ccccc1	7.94µM*	?	2.2	2.4%	4.1
SMILES	RORgamma inh	VP16 counter	CtBP-E1A blk	p53 reactivation	Six1-Eya2 blk
Cc1ccc(C)c(S(=O)(=O)NC(C)CCc2ccccc2)c1 (stereo not drawn)	2.8%	-1.3%	2.3	-5.9%	14.0
COc1cc(/C=N/n2c(C3CCCCC3)n[nH]c2=S)cc(OC)c1O	-31.3%	-4.2%	-4.2	-6.7%	5.2
Cc1n[nH]c(=S)n1-c1cccc(Cl)c1	11.2µM*	?	2.0	-7.7%	8.0
CCC/C=N/NC(=O)c1cc(Br)ccc1O	11.2µM*	?	-10.8	-5.5%	-12.1
CC(C)(C)N1CCC1CN (stereo not drawn)	-16.9%	-7.6%	-1.5	3.0%	33.9
CCOC(=O)CNc1oc(-c2ccccc2)nc1-c1ccccc1	5.5%	-14.4%	/	/	/
COCCN(Cc1cc2cc(C)c(C)cc2nc1Cl)C(=O)Nc1ccccc1	8.7%	?	-2.6	-2.8%	-5.9
CC(C)(C)c1cc[n+](C2=C([O-])c3ccccc3C(=O)/C2=N\S(=O)(=O)c2ccccc2)cc1	5.62µM*	6.31µM*	0.6	-11.1%	8.5
COc1ccc(CNc2nc(-c3cccnc3)nc3ccccc23)c(OC)c1	31.6%	7.3%	/	/	/
O=C(Nc1cccc2ccccc12)c1ccc([N+](=O)[O-])s1	-30.0%	?	/	-12.1%	2.4
O=S(=O)(Nc1nc2ccccc2nc1NCc1ccco1)c1ccc(Cl)cc1	-37.2%	11.2µM*	0.1	-6.8%	-7.9
CC(=O)c1cccc(NC(=S)NC(=O)CC(C)(C)C)c1	12.6µM*	?	6.4	?	1.7
Cc1cc(C)c2nc(NNC(=O)c3cc(=O)c4ccccc4o3)sc2c1	5.01µM*	?	-12.8	12.5%	-17.4
COC(=O)Oc1ccc(/C=N/NC(=O)CSCc2ccc(Cl)cc2)cc1OC	-8.1%	15.8µM*	/	-4.7%	-1.9
C/C(=N\Nc1ccccc1)c1cccc(N)c1	16.2%	?	-23.6	17.9%	5.3
Cc1ccc(NC(=S)NNC(=O)c2cn(C)nc2C)cc1	11.2µM*	-2.3%	-0.9	9.6%	6.5
Cc1oc(-c2cccc(Cl)c2)nc1CS(=O)(=O)CC(=O)NC1CC1	-17.7%	3.4%	0.0	1.5%	21.7
Cc1ccc(-c2nc(C)c(C(=O)O)s2)cc1	8.91µM*	?	1.3	-9.8%	6.2
COc1ccc(/C=N/NC(=O)c2[nH]c3ccc(Br)cc3c2-c2ccccc2)cc1	10µM*	11.2µM*	-3.6	21.6%	-1.9
Cc1cc(Cl)c(OCCCn2ccnc2)c(Br)c1	17.8µM*	?	-0.3	-12.3%	-12.8
O=C(/C=C/c1ccco1)Nc1scc(-c2ccccc2)c1C(=O)O	10µM*	?	-1.0	-0.1%	-1.1
CC(C)Oc1ccc(CCc2n[nH]c(=S)n2-c2ccccc2)cc1	7.08µM*	-11.0%	-25.3	-5.2%	-18.6
COc1ccc(-c2cn3ccccc3n2)cc1OC	5.1%	-16.1%	-2.8	2.8%	-3.1
Cc1ccc(-c2cnc(SCC(=O)N3CCCc4ccccc43)n2C)cc1	11.2µM*	-13.2%	?	24.1%	-26.9
CCC(C)C(=O)N1CCc2cc(-c3csc(N)n3)ccc21 (stereo not drawn)	7.6%	-4.1%	-2.6	?	-5.8
O=C1/C(=C/c2cccnc2)SC(=S)N1C1CCS(=O)(=O)C1 (stereo not drawn)	11.2µM*	?	6.0	-41.8%	-5.3
Cc1ccc(C)c(Cn2c(CN(C)Cc3ccccc3)nc3c2c(=O)n(C)c(=O)n3C)c1	-36.7%	-7.4%	-18.8	0.4%	-3.9
